74 compounds from the supplement of paper PMC10600219 can be followed below.

Structures can show the parent of a compound that is named as a salt. Whole data set: some 2,800 compounds, median “cell viability relative to vehicle” near 0.98, cut for the lowest 2% near 0.45. The sample as a whole holds a higher share of the lowest values than the screen did.

This experiment deals with NCI-H2228 alectinib-DTP. Put plainly: cell viability relative to vehicle (fraction of vehicle); NCI-H2228 is an ALK-positive lung cancer line and DTP means drug-tolerant persister; higher = less growth inhibition. To be noted: 100 nM; treatment time 6 days. In outline:
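Each value is viability relative to vehicle-treated cells, measured as ATP with the CellTiter-Glo 3D Cell Viability Assay. Parental NCI-H2228 cells and drug-tolerant persisters (1000 nM targeted drug, 13 days) in 384-well plates received the 3114-agent TargetMol anti-cancer compound library at 100 nM, or DMSO, and were read 6 days later.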
`CCCCCCCCCC(=O)CC(O)S(=O)(=O)O` (centres undefined) [Sodium houttuyfonate]: the cell viability amounted to 1.08. Take `CC(=O)OC(C)(C)CCC(=O)[C@](C)(O)[C@H]1[C@H](O)C[C@@]2(C)[C@@H]3CC=C4[C@@H](C[C@H](O)[C@@H](O)C4(C)C)[C@]3(C)C(=O)C[C@]12C` [Cucurbitacin IIA]: the cell viability amounted to 1.07. Compound `Oc1ccc(C(c2c[nH]c3ccccc23)c2c[nH]c3ccccc23)cc1` gave a cell viability of 1.08. For the compound `C[C@@H]1O[C@@H](O[C@@H]2[C@H](O)[C@@H](O)[C@H](O[C@H]3CC[C@@]4(C)C(CC[C@]5(C)C4C=C[C@]46OC[C@@]7(CCC(C)(C)CC74)[C@@H](O)C[C@]65C)C3(C)C)O[C@@H]2CO[C@@H]2O[C@H](CO)[C@@H](O)[C@H](O)[C@H]2O)[C@H](O)[C@H](O)[C@H]1O` (some centres undefined) [Saikosaponin C], the cell viability amounted to 0.993. As for `COc1ccc(CC(=O)NC(/N=C(\NC#N)Nc2cccc3ncccc23)C(C)(C)C)cc1OC` (centres undefined), the cell viability was 0.985.

As to `Cc1ccc(NC(=S)NNc2c([N+](=O)[O-])cc(C(F)(F)F)cc2[N+](=O)[O-])cc1Cl`, the cell viability was found to be 0.982. Take `COc1ccc(CCC(=O)O)cc1OC` [3,4-Dimethoxyhydrocinnamic acid]: the cell viability was 0.856. Next, `N=C(NCCCCCCNC(=N)NC(=N)Nc1ccc(Cl)cc1)NC(=N)Nc1ccc(Cl)cc1` [Chlorhexidine hydrochloride]: 1.02.

As to `N=C(NCCCCCCNC(=N)NC(=N)Nc1ccc(Cl)cc1)NC(=N)Nc1ccc(Cl)cc1` [Chlorhexidine], the cell viability was determined as 1.17. In the case of `N#CN=C(NCCCCCCOc1ccc(Cl)cc1)Nc1ccncc1` it was 0.165.

The compound `C[C@@H]1CC[C@]2(C(=O)O)CC[C@]3(C)C(=CC[C@@H]4[C@@]5(C)CC[C@H](O)[C@@](C)(CO)[C@@H]5CC[C@]43C)[C@@H]2[C@]1(C)O` [Rutundic acid] gave a cell viability of 1.02.

For `CCN(CC)CC(O)CNc1ccc(NCC2CO2)c2c1C(=O)c1ccccc1C2=O` (centres undefined), the cell viability was found to be 0.831. As to `O=C(NCCCn1ccnc1)c1cc(-c2ccco2)on1`, the cell viability was 1.03. `C[C@H](CC(=O)C[C@@H](C)[C@H]1C[C@H](O)[C@@]2(C)C3=C(C(=O)C[C@]12C)[C@@]1(C)CCC(=O)C(C)(C)[C@@H]1C[C@@H]3O)C(=O)O` [Ganoderic acid A] had a cell viability of 1.03. In the case of `CNC(=O)Nc1cc(Oc2cncc(C)c2)c(-c2ccc(OCC(C)(C)O)nc2)cn1` it was 0.91; in that of `COc1cc2cc(Oc3ccc4ccc(=O)oc4c3)c(=O)oc2cc1O` [Daphnoretin], 1.11. In the case of `COCC[n+]1c2c(n(Cc3cnccn3)c1C)C(=O)c1ccccc1C2=O` it was 0.0756; in that of `CC(C)(NS(=O)(=O)c1ccc2c(Cl)cnc(N=C(N)N)c2c1)C(=O)O`, 1.04. As for `CCC(=O)N1CCOc2c(cc(-c3ccc(OC)c(OC)c3)cc2OC[C@H]2CCCN(C)C2)C1` [I-CBP112 hydrochloride], the cell viability is 0.963. In the case of `Cc1cc(N2C[C@@H](C)N[C@@H](C)C2)ncc1-c1ccc(-c2nc3c(ccn3C)c(=O)[nH]2)cc1` it was 0.757; in that of `C[C@H](NC(=O)CNC(=O)c1cccc(Cl)c1)c1ccccc1`, 0.957; in that of `CCCC(C)NC(=O)c1ccc(Cl)c(Cl)c1` (centres undefined), 1.07.

On to `CC(C)C[C@H](NC(=O)CNC(=O)c1cc(Cl)ccc1Cl)B1OC(=O)C(CC(=O)O)(CC(=O)O)O1`, for which the cell viability was found to be 0.342. Compound `CC(C)C[C@H](NC(=O)CNC(=O)c1cc(Cl)ccc1Cl)B(O)O` [Ixazomib] displayed a cell viability of 0.28. Next, `CC(C)=CCC[C@](C)(O[C@@H]1O[C@H](CO)[C@@H](O)[C@H](O)[C@H]1O)[C@H]1CC[C@]2(C)[C@@H]1[C@H](O)C[C@@H]1[C@@]3(C)CC[C@H](O)C(C)(C)[C@@H]3[C@@H](O[C@@H]3O[C@H](CO)[C@@H](O)[C@H](O)[C@H]3O[C@@H]3O[C@@H](C)[C@H](O)[C@@H](O)[C@H]3O)C[C@]12C` [Ginsenoside Re]: 0.852; `C[C@H]1CNC(=O)c2cnn3ccc(nc23)N[C@H](C)c2cc(F)ccc2O1`: 0.904; `NC(=O)c1nc(-c2c(F)cccc2Cl)oc1Nc1ccc(C(=O)N2CCOCC2)cc1`: 0.929.

Turning to `C=C(C)[C@@H]1CC[C@]2(C(=O)O)CC[C@]3(C)[C@H](CC[C@@H]4[C@@]5(C)CCC(=O)C(C)(C)[C@@H]5CC[C@]43C)[C@@H]12` [Betulonic acid], the cell viability worked out at 1.08.

On to `O=C(Nc1ccc(C(O)(C(F)(F)F)C(F)(F)F)cc1)c1ccc(C(F)(F)F)cc1`, for which the cell viability was 0.963. For the compound `CN(C)C(=S)NN=C(c1ccccn1)c1ccccn1`, the cell viability came to 0.45. Next, `NNC(=O)c1ccccn1` [2-Picolinyl hydrazide]: 1.02; `Clc1ccc(NN=C(c2ccccc2)c2ccccn2)nc1`: 0.74; `CC1=C(C(=O)Nc2ccc3[nH]ncc3c2)C(c2ccc(F)cc2)NC(=O)N1` (centres undefined): 1.09. On to `CN1CCN(c2ccc(-c3ccncc3-c3cc(F)c(O)c(F)c3)cc2)CC1`, for which the cell viability came to 1.11. For `COc1ccc(CNc2nc(N3CCC[C@H]3CO)ncc2C(=O)NCc2ncccn2)cc1Cl` [Avanafil], the cell viability is 0.984. With `CCc1cnn2c(NCc3ccc[n+]([O-])c3)cc(N3CCCC[C@H]3CCO)nc12` [Dinaciclib], the cell viability was 0.17. `COc1cc2c3cc1Oc1c(OC)c(OC)cc4c1[C@@H](Cc1ccc(O)c(c1)Oc1ccc(cc1)C[C@@H]3N(C)CC2)N(C)CC4` [Berbamine] had a cell viability of 1.09. Next, `CC(=O)Oc1cc(C)c(OC(C)=O)c2ccccc12` [Menadiol Diacetate]: 1.11.

Consider `COc1ccc(/C(C#N)=C/c2ccc(N3CCC(O)CC3)s2)cc1OC`, for which the cell viability turned out to be 0.953. Turning to `CN(C)C/C=C/C(=O)Nc1ccc(C(=O)N2CCC[C@@H](Nc3ncc(Cl)c(-c4c[nH]c5ccccc45)n3)C2)cc1`, the cell viability came to 0.437. In the case of `Cc1cc(C(=O)Nc2nc3cccc(Cl)c3n2[C@@H]2CCCCN(C(=O)/C=C/CN(C)C)C2)ccn1` [Nazartinib] it was 0.907. Next, `Cc1cc(NC(=O)c2cccc(NC(=O)/C=C/CN(C)C)c2)ccc1Nc1nccc(-c2cccnc2)n1`: 0.841. In the case of `CCOc1cc2ncc(C#N)c(Nc3ccc(F)c(Cl)c3)c2cc1NC(=O)/C=C/CN(C)C` [Pelitinib] it was 0.507; in that of `CN(C)C/C=C/C(=O)Nc1ccc(C(=O)Nc2cccc(Nc3ncc(Cl)c(-c4c[nH]c5ccccc45)n3)c2)cc1`, 0.346; in that of `COc1cc(N2CCC(N3CCN(C)CC3)CC2)ccc1Nc1ncc(Cl)c(-c2c[nH]c3ccccc23)n1`, 0.893. For the compound `COc1ccc(C(c2c[nH]c3ccccc23)c2c[nH]c3ccccc23)cc1`, the cell viability is 1.04.

The compound `CC1(C)CC[C@]2(C(=O)O)CC[C@]3(C)C(=CC[C@@H]4[C@@]5(C)C[C@@H](O)[C@H](O)C(C)(C)[C@@H]5CC[C@]43C)[C@@H]2C1` [Maslinic acid] yielded a cell viability of 0.962.

Take `CC(=O)c1ccc(NC2=C(Cl)C(=O)c3ccccc3C2=O)cc1`: the cell viability was determined as 0.908. Consider `COC(=O)c1cc(O)c(O)c(O)c1` [Methyl gallate], for which the cell viability was 1.07. As to `OC1CCC(Oc2cccc3cnc(Nc4ccc5nc[nH]c5c4)nc23)CC1` (centres undefined), the cell viability is 1.02. Turning to `Cc1nn(C)cc1-c1nc2c(N3CCN(Cc4ccc(Cl)cc4)CC3)c(Cl)cnc2[nH]1`, the cell viability was 0.998. On to `CCCCC/C=C\C/C=C\CCCCCCCC(=O)O` [Linoleic acid], for which the cell viability was 0.87. On to `Cc1c(C)c(NCC(=O)N(C)C2CCN(Cc3ccc(C(N)=O)cc3)CC2)c(C)c(C)c1N`, for which the cell viability came out at 0.837. Regarding `COCCN1CCN(Cc2ccc(-c3n[nH]c4c3C(=O)c3c(NC(=O)NN5CCOCC5)cccc3-4)cc2)CC1`, the cell viability was 0.3.

`O=C(Nc1ccc(CN2CCOCC2)cc1)c1ccc(-c2cccc(Cl)c2)o1` yielded a cell viability of 0.816. Next, `CCNC(=O)c1noc(-c2cc(C(C)C)c(O)cc2O)c1-c1ccc(CN2CCOCC2)cc1` [Luminespib]: 0.48. `CONC(=O)Nc1ccc(-c2sc3c(c2CN(C)C)c(=O)n(-c2ccc(OC)nn2)c(=O)n3Cc2c(F)cccc2F)cc1` [Relugolix] had a cell viability of 1.12.

Regarding `COc1ccc(S(=O)(=O)/N=C2\C=CC=C\C2=C/C=C2C=CN(O)C=C2)cc1`, the cell viability came to 0.935. On to `COC(=O)c1c2c(c3ccccc3c1O)OC(C)(C)C=C2` [Mollugin], for which the cell viability came out at 1.05. In the case of `Cc1c(O)c(C)c2c(c1O)C(=O)C[C@@H](c1ccc(O)cc1)O2` [Farrerol] it was 0.874. Next, `CN1CCN(CCCNc2ncc(Cl)c(-c3cc4c(C(=O)NC5CC5)cccc4s3)n2)CC1`: 0.958; `Cc1nc(Nc2ncc(C(=O)Nc3c(C)cccc3Cl)s2)cc(N2CCN(CCO)CC2)n1` [Dasatinib monohydrate]: 0.489.

The compound `Cc1nc(Nc2ncc(C(=O)Nc3c(C)cccc3Cl)s2)cc(N2CCN(CCO)CC2)n1` [Dasatinib] returned a cell viability of 0.348. For `Cc1cc(Nc2cc(N3CCN(C)CC3)nc(Sc3ccc(NC(=O)C4CC4)cc3)n2)n[nH]1` [Tozasertib], the cell viability was determined as 0.762. With `Cc1nn2c([nH]c(=O)c3cccnc32)c1C#N`, the cell viability was 1.02. Next, `O=C(NOCCO)c1cc(CN2OCCCC2=O)c(F)c(F)c1Nc1ccc(I)cc1F`: 0.84; `CC(C)n1nc(-c2ccc3oc(N)nc3c2)c2c(N)ncnc21`: 0.37; `CC(C)Oc1ccc(-c2nn([C@@H](C)c3oc4ccc(F)cc4c(=O)c3-c3cccc(F)c3)c3ncnc(N)c23)cc1F`: 0.937. Next, `CC(C)n1nc(-c2cc3cc(O)ccc3[nH]2)c2c(N)ncnc21` [Torkinib]: 0.733. In the case of `Nc1ccc(-c2cnc(N)c(-c3ccc(Cl)cc3)c2)cn1` it was 1.07; in that of `Oc1cc(-c2nc(-c3ccccc3)[nH]c2-c2ccncc2)ccc1Cl`, 1.22.

Compound `CC(C)CN(CC(=O)N1CCN(CC(OCc2ccc3ccccc3c2)c2ccc(Cl)cc2Cl)CC1)CC(C)C` (centres undefined) gave a cell viability of 1.12. Next, `CC(=O)O[C@@H]1C[C@H](O)[C@@]23CO[C@@H](O)[C@]1(C)[C@@H]2C[C@@H](O)[C@]1(C)[C@@H]3C(=O)[C@H](OC(C)=O)[C@@]2(C)[C@H](c3ccoc3)C[C@H]3O[C@]321` [Toosendanin]: 0.408; `CC(=O)O[C@H]1CC(=O)OC(C)(C)[C@@H]2CC(=O)[C@]3(C)[C@H](CC[C@@]4(C)[C@@H](c5ccoc5)OC(=O)[C@H]5O[C@]543)[C@@]12C` [Nomilin]: 1.15.
